From PubChem BioAssay (NCATS)
“And” between values parts separate entries of the source, which are not always exact repeats. Equal entries are not always repeated. Records with an inconclusive call do not appear. Entries that show only a call come without a potency. The source made the active and inactive calls. Calls come from the whole dose curve; as a rule, active = well fitted curve in the direction sought with a large enough effect; inconclusive = small, poorly fitted or top-dose-only effect, or another doubt; inactive = no such curve, though single readings can be large; an effect the other way counts as inactive or inconclusive.

Tests used:
[1] = P-glycoprotein substrates identified in KB-8-5-11 adenocarcinoma cell line, qHTS therapeutic library screen (AID 1346987); note: nearly all actives have a fitted effect of over 65% in size
Method in brief: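 In this qHTS, P-gp-rich KB-8-5-11 cells received library compounds across a concentration range. Viability was quantified by luminescence after 72 h at 37 degree C.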

[2] = NS1 protein of Zika virus - qHTS assay to identify small molecule inhibitors in human HEK 293 cells (AID 1347053); note: nearly all actives have a fitted effect of over 55% in size
Method in brief: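 Readout was TR-FRET using paired anti-NS1 antibodies after 24 h infection of HEK 293 cells with ZIKV MR766 (MOI = 0.5). Compound preceded virus by 1 h; reduced signal reflects lower NS1 expression.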

[3] = qHTS of pediatric cancer cell lines to identify multiple opportunities for drug repurposing: Primary screen for TC32 cells (AID 1347089); note: nearly all actives have a fitted effect of over 60% in size
Method in brief: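 In the primary qHTS, MIPE compounds were tested at 11 concentrations (0.78 nM to 46 µM) and NPC compounds at 8 (0.59 nM to 46 µM) on TC32 cells for 48 h. CellTiter-Glo luminescence gave viability.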

[4] = qHTS of pediatric cancer cell lines to identify multiple opportunities for drug repurposing: Primary screen for BT-37 cells (AID 1347094)
Method in brief: (§1)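 Cells plated at 500-1,000/well in growth medium, compounds added after 5 h. MIPE tested at 11 points (from 0.78 nM), NPC at 8 points (from 0.59 nM). CellTiter-Glo luminescence after 48 h; concentration-response curves from primary screen.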

[5] = qHTS of pediatric cancer cell lines to identify multiple opportunities for drug repurposing: Primary screen for U-2 OS cells (AID 1347096); note: nearly all actives have a fitted effect of over 50% in size
Method in brief: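 Viability after 48 h compound treatment at 37C, 500-1,000 cells/well, read as ATP luminescence with CellTiter-Glo. Primary screens used 11-point (MIPE, 0.78 nM-46 µM) or 8-point (NPC, 0.59 nM-46 µM) final concentrations; follow-up screens used 11-point dilutions.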

[6] = qHTS of pediatric cancer cell lines to identify multiple opportunities for drug repurposing: Primary screen for DAOY cells (AID 1347090); note: nearly all actives have a fitted effect of over 55% in size
Method in brief: (§2)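 Viability measured as metabolically active cells via CellTiter-Glo luminescence following 48 hours of compound exposure, 11-point dilutions in confirmatory testing. 500-1,000 cells/well plated 5 hours before dosing; controls were DMSO and 2.3 µM bortezomib.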

[7] = qHTS of pediatric cancer cell lines to identify multiple opportunities for drug repurposing: Primary screen for SJ-GBM2 cells (AID 1347091)
Method in brief: as §2

[8] = qHTS of pediatric cancer cell lines to identify multiple opportunities for drug repurposing: Primary screen for A673 cells (AID 1347092); note: nearly all actives have a fitted effect of over 45% in size
Method in brief: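 48 h compound exposure, A673, 500-1,000 cells/well, 37 degrees C/5% CO2. MIPE: 11-point, 0.78 nM-46 µM; NPC: 8-point, 0.59 nM-46 µM (final). Readout CellTiter-Glo luminescence after 15 min RT.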

[9] = qHTS of pediatric cancer cell lines to identify multiple opportunities for drug repurposing: Primary screen for SK-N-SH cells (AID 1347098); note: nearly all actives have a fitted effect of over 65% in size
Method in brief: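 Cells (500-1,000/well) rested 5 h, then received compounds for 48 h; metabolically active cells were measured by CellTiter-Glo luminescence. Final concentrations spanned up to 46 µM (MIPE, 11-point) or 0.59 nM-46 µM (NPC, 8-point) in primary screens, 11-point in follow-ups.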

[10] = qHTS of pediatric cancer cell lines to identify multiple opportunities for drug repurposing: Primary screen for SK-N-MC cells (AID 1347093)
Method in brief: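 Metabolically active cells were quantified by ATP-dependent luminescence (CellTiter-Glo, 15 min at room temperature) following 48 h treatment. Cells had been plated at 500-1,000 per well and settled for 5 h beforehand.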

[11] = qHTS of pediatric cancer cell lines to identify multiple opportunities for drug repurposing: Primary screen for NB-EBc1 cells (AID 1347095)
Method in brief: as §1

[12] = qHTS of pediatric cancer cell lines to identify multiple opportunities for drug repurposing: Primary screen for Saos-2 cells (AID 1347097); note: nearly all actives have a fitted effect of over 40% in size
Method in brief: as §1
Potency is the fitted concentration of half-maximal effect.

SMILES	Potency [1]	Potency [2]	Potency [3]	Potency [4]	Potency [5]	Potency [6]	Potency [7]	Potency [8]	Potency [9]	Potency [10]	Potency [11]	Potency [12]
CC1=C(C(=O)Nc2cc3cn[nH]c3cc2F)C(c2ccc(C(F)(F)F)cc2)CC(=O)N1 (centres undefined)	inactive	inactive	inactive	inactive	inactive							
CC1=C(CC(=O)O)c2cc(F)ccc2C1=Cc1ccc(S(C)=O)cc1 (centres undefined)	inactive	inactive			inactive	3.72 µM (active)	inactive	1.48 µM (active)	19.2 µM (active)			
CC1CCN(c2cc(N3CCN(C)CC3)ccc2NC(=O)c2cc(C#N)c[nH]2)CC1	inactive	inactive	inactive	inactive	inactive			inactive		inactive		
OC1CCC(Nc2ncc3nc(Nc4c(F)cc(F)cc4F)n([C@@H]4CCOC4)c3n2)CC1 (some centres undefined)	inactive	inactive	inactive				9.35 µM (active)	9.35 µM (active)	inactive		5.26 µM (active)	
CNC(=O)[C@H](Cc1ccccc1)NC(=O)[C@H](CC(C)C)[C@H](CSc1cccs1)C(=O)NO	inactive	inactive	inactive		inactive		inactive				inactive	
COc1c(C)c2c(c(O)c1CC=C(C)CCC(=O)OCCN1CCOCC1)C(=O)OC2	7.43 µM (active)	0.526 µM (active)	4.66 µM (active)	1.53 µM (active)			inactive			1.18 µM (active)	0.59 µM (active)	inactive
CC[C@H](CC#N)OC(=O)N[C@@H](C)c1cccc(NC(=O)Nc2ccc(-c3cnco3)c(OC)c2)c1	5.9 µM (active) and 5.8 µM (active)	0.235 µM (active)	1.04 µM (active)	0.485 µM (active)				0.743 µM (active)	inactive		0.296 µM (active)	18.7 µM (active)
COc1cc(CNC(=O)CCCCC=CC(C)C)ccc1O	inactive	inactive			inactive	inactive	inactive			inactive		inactive
O=C1CCCC(=O)C1C(=O)c1ccc(C(F)(F)F)cc1[N+](=O)[O-]	inactive	inactive	inactive		inactive		inactive	inactive				inactive
CCCCOCCOc1nc(-c2ccc(C(=O)O)c(F)c2)sc1C	inactive	inactive	inactive	inactive	inactive		inactive		6.81 µM (active)		inactive	inactive
O=C1Nc2ccc(I)cc2C1=Cc1cc(Br)c(O)c(Br)c1	inactive	inactive	inactive	inactive	inactive			14.8 µM (active)	inactive			inactive
OCCn1cc(-c2ccc3c(c2)CCC3=NO)c(-c2ccncc2)n1	inactive	inactive	inactive		inactive		inactive				inactive	inactive
CN(C)CC[C@H](CSc1ccccc1)Nc1ccc(S(=O)(=O)NC(=O)c2ccc(N3CCN(Cc4ccccc4-c4ccc(Cl)cc4)CC3)cc2)cc1[N+](=O)[O-]	inactive	inactive			14.8 µM (active)	18.7 µM (active)	0.0833 µM (active)		7.64 µM (active)		0.0418 µM (active)	9.35 µM (active)
C[C@@H]1C[C@H]2[C@@H]3CCC4=CC(=O)C=C[C@]4(C)[C@@]3(F)[C@@H](O)C[C@]2(C)[C@@]1(O)C(=O)CO	inactive	inactive	inactive	inactive	inactive		inactive			0.001 µM (active)		inactive
CCOc1ccccc1N=Nc1c(C)[nH]n(-c2nc(-c3ccccc3)cs2)c1=O	inactive	inactive	inactive		inactive					0.209 µM (active)	inactive	
CC1(C)C(N(O)C(=O)Nc2ccc(Cl)cc2)N(c2ccc(Cl)cc2)C(=O)N1CC(=O)NN=CC=Cc1ccc([N+](=O)[O-])o1 (centres undefined)	inactive	inactive	inactive		inactive		18.7 µM (active)	23.5 µM (active)				
CC[C@H]1OC(=O)[C@H](C)[C@@H](O[C@H]2C[C@@](C)(OC)[C@@H](O)[C@H](C)O2)[C@H](C)[C@@H](O[C@@H]2O[C@H](C)C[C@H](N(C)C)[C@H]2O)[C@](C)(O)C[C@H](C)C(=NOCOCCOC)[C@H](C)[C@@H](O)[C@]1(C)O	inactive	inactive			inactive	inactive	inactive		30.4 µM (active)		inactive	inactive
O=C(Nc1ccccc1)Nc1ccc(-c2ccc(C(=O)[C@H]3CCC[C@H]3C(=O)O)cc2)cc1	inactive	inactive	inactive		inactive			11.8 µM (active)		1.87 µM (active)	inactive	inactive
COc1cc2ncn(-c3cc(OCc4ccccc4S(C)(=O)=O)c(C#N)s3)c2cc1OC	inactive	inactive	inactive	inactive	inactive			23.5 µM (active)		13.2 µM (active)	inactive	
O=C(CC12CC3CC(CC(C3)C1)C2)Nc1cccc2nc(NCCNCCO)ccc12	inactive	inactive	inactive		inactive			18.7 µM (active)	24.1 µM (active)	1.87 µM (active)		
CC(C)n1c(C=C[C@H](O)C[C@H](O)CC(=O)O)c(-c2ccc(F)cc2)c2ccccc21	11.8 µM (active)	inactive		19.3 µM (active)	14.8 µM (active)	1.87 µM (active)	9.35 µM (active)		6.81 µM (active)	11.8 µM (active)		1.87 µM (active)
